Laboratory results reported in PubChem BioAssay AID624173 (National Center for Advancing Translational Sciences (NCATS), 2012).
Hit rate of the full screen: of about 410,000 compounds, about 490 (0.12%) were called active. Inconclusive results (about 1%) are left out. Only a selection was taken, and actives are over-represented in it overall. Unmarked numbers belong to inactive results. Calls follow the shape of the dose curve; as a rule, active = well fitted inhibition curve with a large enough effect; inconclusive = small, poorly fitted or top-dose-only effect; inactive = flat fitted curve, though single readings scatter.

Molecular target: pyruvate kinase (Trypanosoma brucei) (UniProt Q57TT1)
Experiment: qHTS of Trypanosoma Brucei Inhibitors; also: nearly all actives have a fitted effect of over 50% in size
Conditions: TbPYK enzyme, Kinase-Glo Plus ATP luminescence, 45 min; series mostly up to 76.8 µM; activity, negative = inhibition: at the top concentration
From the text: Members of the Trypanosomatidae family of parasitic protozoans cause a spectrum of diseases throughout the tropical and subtropical world. Sleeping sickness, caused by two subspecies of Trypanosoma brucei, is endemic to areas of sub-Saharan Africa, while Chagas' disease, a manifestation of Trypanosoma cruzi infection, is prevalent throughout Central and South America. In addition, many species of Leishmania are responsible for a range of cutaneous and visceral diseases, causing ulcers, destructive lesions and kalaazar, a lethal infection of the viscera. These diseases cause severe public health and economic burdens on populations that are often already caught in a tragic cycle of poverty, poor nutrition and disease. Collectively, parasites of the trypanosomatid family infect 30 million people worldwide (~500 million live in endemic areas), and account for ~130K deaths annually. Existing treatments have developed little in the past 50 years, and suffer from toxicity, poor efficacy and resistance; the goal of this project is to develop lead drugs that will be suitable for entry into pre-clinical trials.
Glycolysis in axenically cultured T. cruzi, representing the intracellular pathogenic stage, is also essential for these parasites. {Engel, 1987} This project aims to discover and optimize selective inhibitors of the glycolytic enzyme pyruvate kinase (PYK) from Trypanosoma brucei, the parasite that causes sleeping sickness. […] Trypanosomatid PYKs show significant differences from their human counterparts including only 47-50% sequence identity and different allosteric and activation properties.{Callens, 1992} To this end, a qHTS was done against the MLSMR to discover inhibitors.
NIH Molecular Libraries Probe Production Network [MLPCN]
NIH Chemical Genomics Center [NCGC]
PI Name: Malcolm Walkinshaw, University of Edinburgh
2 uL of TbPYK/substrate buffer (columns 1-3, 5-48) are dispensed into Greiner white solid bottom 1536-well assay plates; column 4 receives only TEA buffer as 0x TbPYK controls. Compounds are then transferred via Kalypsys pin tool equipped with 1536-pin array (10 nL slotted pins, V&P Scientific, San Diego, CA). Following addition of compound, 2 uL of ADP (130 uM final concentration, all columns) is added to initiate the reaction. The plates are then incubated at room temperature for 45 minutes. Kinase-Glo Plus reagent is added (3 uL) and plates incubated for 10 minutes, before being transferred to a ViewLux high-throughput CCD imager (PerkinElmer) wherein single end-point measurements of luminescence are acquired using a clear filter. All reagents are diluted in an assay buffer consisting of 50 mM TEA (pH 7.2), 100 mM KCl, 10 mM MgCl2, 0.05% BSA and 0.01% Tween-20.
All screening operations will be performed on a fully integrated robotic system (Kalypsys, San Diego, CA) containing one RX-130 and two RX-90 anthropomorphic robotic arms (Staeubli, Duncan, SC). Library plates will be screened starting from the lowest and proceeding to the highest concentration. Vehicle-only plates, with DMSO being pin-transferred to columns 5-48, will be inserted uniformly at the beginning and the end of each library in order to monitor and record any shifts in the background, which can be affected by reagent dispensers or loss in enzyme activity over time. Screening data will be corrected, normalized, and concentration-effect relationships will be derived by using publicly-available curve fitting algorithms developed in-house (http://ncgc.nih.gov/pub/openhts).
% is scaled to controls: 0 for no effect and ±100 for the full control effect; potency is read from the fitted curve at half-maximal effect.

| SMILES | Potency | activity, negative = inhibition |
| --- | --- | --- |
| C[C@H]1C[C@H]2[C@@H]3CCC4=CC(=O)C=C[C@]4(C)[C@@H]3C(=O)C[C@]2(C)[C@@]1(O)C(=O)CO |  | -4.12% |
| CC(=O)OC1C([N+]2(C)CCCCC2)C[C@H]2C3CC[C@H]4C[C@H](OC(C)=O)C([N+]5(C)CCCCC5)CC4(C)C3CCC12C (some centres undefined) |  | 2.62% |
| O=c1c2ccccc2nc(-c2ccccc2)n1-c1ccccn1 |  | 3.13% |
| COc1ccc(C(=O)N2CCC[C@@]3(CCN(C(=O)NC(C)C)C3)C2)cc1 |  | -4.71% |
| c1csc(CN2CCCC3(CCNCC3)C2)n1 |  | -3.6% |
| O=C(c1csnn1)N1CCC[C@@]2(CCN(Cc3nccs3)C2)C1 |  | -6.04% |
| O=C(c1ccco1)N1CCC[C@@]2(CCN(c3ccccc3)C2)C1 |  | 9.42% |
| COc1cccc(Cn2c(=O)c(-c3cc(F)cc(F)c3)nc3cnc(OC)nc32)c1 |  | -4.11% |
| COc1cc(OC)c(-n2cc(-c3ccc(Cl)cc3)[nH]c2=O)cc1Cl |  | 1.38% |
| CCc1cc(-c2n[nH]c(=S)n2CC(C)C)cs1 | 3.16 µM (active) |  |
| CCC(CCC(C)C1CCC2C3CC=C4CC(O)CC[C@@]4(C)C3CC[C@@]12C)C(C)C (some centres undefined) |  | 0% |
| CC(=O)OC[C@H]1O[C@@H](O[C@H]2[C@H](O)[C@@H](OC(=O)c3ccccc3C(=O)O)[C@H](O)O[C@@H]2COC(C)=O)[C@H](O)[C@@H](OC(=O)c2ccccc2C(=O)O)[C@@H]1O |  | 0.513% |
| O=C(c1ccncc1)N1CCC2(CCCN(C(c3ccccc3)c3ccccc3)C2)CC1 |  | 0% |
| S=c1[nH]nc(-c2cc(-c3ccsc3)n[nH]2)n1-c1ccccc1 | 2.82 µM (active) |  |
| C/C=C/C=N/NC(=O)c1ccncc1 |  | 6.94% |
| OCC(CO)NC1C[C@](O)(CO)[C@@H](O)[C@H](O)[C@H]1O (some centres undefined) |  | -1.52% |
| Cc1c(Cl)cccc1NC(=O)N1CCN(C(=O)c2nsc3ccccc23)CC1 |  | 10.2% [at 15.4 µM] |
| C[C@@H]1C[C@H]2[C@@H]3C[C@H](F)C4=CC(=O)C=C[C@@]4(C)[C@]3(F)[C@H](O)C[C@]2(C)[C@@]1(O)C(=O)CO |  | 8.35% [at 33.2 µM] |
| CC(=O)Oc1ccc2c3c1OC1C(OC(C)=O)C=CC4[C@@H](C2)N(C)CC[C@]314 (some centres undefined) |  | -3.56% [at 157 µM] |
| CCNc1ncc2ncc(=O)n(CCc3ccccc3)c2n1 |  | 0% |
| O=c1c(CCc2ccccc2)nc2cncnc2n1C1CC1 |  | -7.75% |
| CCCN(CC)[C@@H](CC)C(=O)Nc1c(C)cccc1C |  | 1.91% |
| CCOc1ccc(N2C(=O)Nc3ccccc3C2(O)C(=O)NCc2ccco2)cc1 (centres undefined) |  | -6.44% |

| SMILES | Potency | activity, negative = inhibition |
| --- | --- | --- |
| Cc1ccnc(-n2sc3ccccc3c2=O)n1 | 20 µM (active) |  |
| COC(=O)N1CCC2(CCCN(Cc3ccccc3OC)C2)CC1 |  | -2.64% |
| NNc1nnc(Cc2ccncc2)c2ccccc12 |  | 5.32% |
| FC(F)(F)C1CCCN(c2nsc3ccccc23)C1 (centres undefined) | 6.31 µM (active) |  |
| COc1cccc(Cn2c(=O)c(C)nc3cnc(Oc4ccccc4)nc32)c1 |  | -10.8% |
| CC(O)COc1ccccc1 (centres undefined) |  | 3.14% |
| COCCn1c(=O)c(-c2cc(F)cc(F)c2)nc2cnc(N3CCNCC3)nc21 |  | -4.63% |
| O=C(N/N=C/c1ccc([N+](=O)[O-])o1)c1cc([N+](=O)[O-])cc([N+](=O)[O-])c1O |  | -7.27% |
| CN1C(=O)C[C@H](c2ccccc2)C1=O |  | -4.61% |
| COc1ccc(NC(=O)N2CC3(CCN(C(=O)c4cccn4C)CC3)C2)cc1 |  | 5.66% |
| COc1ccc(Cn2ccn(CC(=O)Nc3cc(C)ccc3C)c(=O)c2=O)cc1 |  | 2.7% |
| O=S(=O)(c1ccccc1)N1CCC2(CC1)CN(Cc1nccs1)C2 |  | -5.48% |
| CCCCCCCCCCCCCCCCO |  | -2.03% |
| O=C(c1csnn1)N1CCC2(CC1)CN(c1ncccn1)C2 |  | 0.632% |
| CC[C@]1(C)CC(=O)NC1=O |  | 4.41% |
| O=C(O)CCCCC(=O)O |  | -3.81% |
| COc1ccc(-c2oc3cc(OC)ccc3c2C(=O)c2ccc(C#N)cc2)cc1 |  | 2% |
| O=C(c1cccc(F)c1)N1CCC2(CC1)CCN(c1ccccc1)CC2 |  | 5.12% |
| CCNc1ncc2nc(CCc3ccccc3)c(=O)n(-c3ccc(OC)cc3)c2n1 |  | -7.09% |
| COc1cccc(Nc2ncc3ncc(=O)n(C4CC4)c3n2)c1 |  | -1.66% |
| COc1cc2c(cc1OC)[C@@H](Cc1cc(OC)c(OC)c(OC)c1)[N+](C)(CCCOC(=O)CC/C=C/CCC(=O)OCCC[N+]1(C)CCc3cc(OC)c(OC)cc3[C@H]1Cc1cc(OC)c(OC)c(OC)c1)CC2 (some centres undefined) |  | 2.34% |
| CCCCCCCCCc1ccc(OCCOCCOCCOCCOCCOCCOCCOCCOCCO)cc1 |  | -7.24% |
| Cc1ccc(C)c2c1cc(C)c1nnc(SCC(=O)Nc3cccc(C(=O)O)c3)n12 | 6.31 µM (active) |  |

| SMILES | Potency | activity, negative = inhibition |
| --- | --- | --- |
| c1ccc(N2CC[C@@]3(CCCNC3)C2)nc1 |  | -8.65% |
| O=c1[nH]c2ccccc2n2c(-c3ccccc3)nnc12 | 2.82 µM (active) |  |
| CN1CC(O)c2cc(N=NC(N)=O)c(O)cc21 (centres undefined) |  | -5.31% |
| Cc1ccc(C(=O)NCCc2nnc(SCC(=O)Nc3cccc(C(=O)O)c3)n2C)cc1 |  | 1.34% |
| O=C(c1csnn1)N1CCC[C@@]2(CCN(c3cccc(-c4ccccc4)c3)C2)C1 |  | 0.943% |
| CC(=O)CC(c1ccccc1)C1C(=O)Oc2ccccc2C1=O (centres undefined) |  | -1.9% |
| COc1ccc(Oc2ncc3nc(-c4ccc(F)cc4)c(=O)n(C)c3n2)cc1 |  | -8.28% |
| CCc1cc(-c2nnc(SCC(=O)NC3CC3)n2C)cs1 |  | -5.99% |
| CC(=O)N1CCC2(CCCN(c3ncccn3)C2)CC1 |  | 4.38% |
| CCn1c(C(C)C)n[nH]c1=S |  | -29.1% |
| O=C(c1cnccn1)N1CCC2(CCN(Cc3cc(C(F)(F)F)cc(C(F)(F)F)c3)CC2)CC1 |  | 0% |
| COc1ccccc1CN1CC2(CCN(S(=O)(=O)c3ccccc3)CC2)C1 |  | 0.687% |
| COc1ccc(CNc2nc(-c3ccc(Cl)cc3)cc(C(F)(F)F)n2)cc1 |  | 2.22% |
| O=C(c1ccco1)N1CCC2(CC1)CN(c1ncccn1)C2 |  | 6.02% |
| CNC(=O)NC(=O)CSc1nnc(-c2ccc(F)cc2)n1CC1CCCO1 (centres undefined) |  | 0.187% |
| CN1CCC2(CC1)CCN(S(=O)(=O)c1ccccc1)CC2 |  | 2.49% |
| O=C1C=CC(=O)N1c1ccc(N2CCCCC2)cc1 | 10 µM (active) |  |
| O=C(Nc1cccc(F)c1)N1CCC2(CC1)CCN(S(=O)(=O)c1ccccc1)CC2 |  | -4.6% |
| O=c1c(-c2ccc(F)c(F)c2)nc2cncnc2n1-c1ccccc1 |  | -7.65% |
| CC[N+]1(CCOC(=O)C(O)(c2ccccc2)c2ccccc2)CCCCC1 |  | 4.87% |
| FCOC(C(F)(F)F)C(F)(F)F |  | 5.69% |
| O=S(=O)(O)C(F)(F)C(F)(F)C(F)(F)C(F)(F)F |  | 6.2% [at 157 µM] |
| O=C(Nc1cccc(F)c1)N1CC[C@@]2(CCCN(C(=O)Oc3ccccc3)C2)C1 |  | -0.503% |
